# Laboratory results published in PubChem BioAssay (EPA / NIEHS).
# Inconclusive results are not listed. The source made the active and inactive calls. The calls were made as follows: active = hit-call score of the fitted dose curve at least 0.9, where 1 is the maximum; inconclusive = response in the unintended direction; inactive = score below 0.9.
# Target: Peroxisome proliferator-activated receptor gamma (Homo sapiens) (UniProt P37231)
# Test: OT_PPARg_PPARgSRC1_0480: Odyssey Thera (OT) 8-hour Protein-Complementation Assay for Peroxisome Proliferator-activated Receptor Gamma / SRC-1 Co-activator (AID 2283387);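 also: nuclear to cytoplasmic split Venus YFP fluorescence ratio reporting PPARg SRC-1 interaction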
# Method: OT_PPARg_PPARgSRC1_0480 is a cell-based assay that uses HEK293T, a human kidney cell line, with measurements taken at 8 hours after chemical dosing in a 384-well plate.OT_PPARg_PPARgSRC1_0480 is one of one assay component(s) measured or calculated from the OT_PPARg_PPARgSRC1_0480 assay. It is designed to make measurements of protein fragment complementation, a form of binding reporter, as detected with fluorescence intensity signals by Protein-fragment Complementation technology.Data from the assay component OT_PPARg_PPARgSRC1_0480 was analyzed into 1 assay endpoint. This assay endpoint, OT_PPARg_PPARgSRC1_0480, was analyzed in the positive analysis fitting direction relative to DMSO as the negative control and baseline of activity. Using a type of binding reporter, measures of receptor for gain-of-signal activity can be used to understand the binding at the pathway-level as they relate to the gene PPARG. Furthermore, this assay endpoint can be referred to as a primary readout, because the performed assay has only produced 1 assay endpoint. To generalize the intended target to other relatable targets, this assay endpoint is annotated to the nuclear receptor intended target family, where the subfamily is non-steroidal.
# The OT PPARg/SRC-1 assay assessed receptor-chemical interactions using a rapidly maturing, intensely fluorescent mutant of YFP known as Venus, rationally dissected into two separate fragments. The fragments were obtained as follows: first, fragments coding for YFP1 and YFP2 (corresponding to amino acid residues 1-158 and 159-239 of the full length YFP, respectively) were generated by oligonucleotide synthesis (Blue Heron Biotechnology), and then PCR mutagenesis was used to generate the mutant fragments IFP1 and IFP2. Fusion constructs were transfected into HEK293T cells with a (Gly4Ser)2 linker between the PPARg/SRC-1 and YFP fragment genes to facilitate complementation when interacting proteins bring fragments into close proximity. The construct is transiently transfected in HEK293T cells 48 hours prior to treatment with test compounds. Cells are seeded into optical quality 384-well poly-D-lysine coated plates in MEM alpha medium (Invitrogen) supplemented with 10 percent FBS (Gemini Bio-Products) 1 percent penicillin and 1 percent streptomycin, and grown in 37C incubator equilibrated to 5 percent CO2. Cells are allowed to adhere for 24 hours prior to treatment with compounds of interest or controls for 8 hours. Cells are fixed in 4 percent formaldehyde and stained with Draq5 (BioStatus) to identify cells and subcellular compartment boundaries prior to signal detection. 8 Images per well were acquired on an Evotec Opera at 2 wavelengths (488 and 635nm), and the ratio of fluorescence in the nucleus relative to fluorescence in the cytoplasm (N/C Ratio) in the 488nm channel was calculated for a minimum of 350 cells per image.
# Sequence of Peroxisome proliferator-activated receptor gamma (Homo sapiens) (P37231 whole entry, looked up): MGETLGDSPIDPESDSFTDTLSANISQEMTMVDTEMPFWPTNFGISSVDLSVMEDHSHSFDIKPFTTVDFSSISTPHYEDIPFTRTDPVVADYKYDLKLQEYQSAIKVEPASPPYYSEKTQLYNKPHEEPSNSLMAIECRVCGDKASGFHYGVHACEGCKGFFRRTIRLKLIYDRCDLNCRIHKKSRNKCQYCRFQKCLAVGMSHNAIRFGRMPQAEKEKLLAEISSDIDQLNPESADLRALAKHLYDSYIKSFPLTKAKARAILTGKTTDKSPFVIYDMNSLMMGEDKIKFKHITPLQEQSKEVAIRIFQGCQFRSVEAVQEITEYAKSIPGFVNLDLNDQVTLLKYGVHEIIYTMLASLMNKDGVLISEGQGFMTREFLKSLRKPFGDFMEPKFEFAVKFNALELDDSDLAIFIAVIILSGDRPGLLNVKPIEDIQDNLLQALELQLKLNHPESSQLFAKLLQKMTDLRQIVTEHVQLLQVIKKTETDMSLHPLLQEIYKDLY
row,SMILES,outcome
1,O=C(CBr)OCc1ccccc1,inactive
2,CCCN(CCC)c1c([N+](=O)[O-])cc(C(C)C)cc1[N+](=O)[O-],inactive
3,Cc1cccc(N)c1,inactive
4,CCCCOCC1CO1 (stereo not given),inactive
5,O=[N+]([O-])c1ccc(Cl)c(Cl)c1,inactive
6,O=C(O)C(Cl)Cl,inactive
7,CCCCc1ccccc1,inactive
8,O=P1(N(CCCl)CCCl)NCCCO1 (stereo not given),inactive
9,CCNc1nc(Cl)nc(NC(C)(C)C)n1,inactive
10,CCCCN(CCCC)N=O,inactive
11,O=C(O)CF,inactive
12,COC(N)=O,inactive
13,c1cc2c3c(cccc3c1)CC2,inactive
14,CCOC(=O)c1ccccc1C(=O)OCC,inactive
15,O=P(Oc1ccccc1)(Oc1ccccc1)Oc1ccccc1,inactive
16,CC(Cc1ccc(OCC(=O)O)cc1)NCC(O)c1csc(C(F)(F)F)n1 (stereo not given),inactive
17,Cc1ccc(N)cc1N,inactive
18,[N-]=[N+]=[N-],inactive
19,CCCCN(CCCC)SN(C)C(=O)Oc1cccc2c1OC(C)(C)C2,inactive
20,CC1(C)CN=C(NN=C(/C=C/c2ccc(C(F)(F)F)cc2)/C=C/c2ccc(C(F)(F)F)cc2)NC1,inactive

row,SMILES,outcome
1,Nc1ccc(Cl)cc1,inactive
2,O=P(OCC(Br)CBr)(OCC(Br)CBr)OCC(Br)CBr (stereo not given),inactive
3,CCOS(=O)(=O)OCC,inactive
4,OCC1CO1 (stereo not given),inactive
5,CCCCOCCOP(=O)(OCCOCCCC)OCCOCCCC,inactive
6,CCCCN(CC)C(=O)SCCC,inactive
7,CCCCc1ccc(O)cc1,inactive
8,CN(C)C(=O)Cl,inactive
9,O=[N+]([O-])c1ccccc1,inactive
10,CCC(C)(C)c1ccc(O)cc1,inactive
11,CSC(C)(C)C=NO,inactive
12,Cc1ccc([N+](=O)[O-])cc1C,inactive
13,O=c1ssc(Cl)c1Cl,inactive
14,CCOP(=S)(Oc1ccc([N+](=O)[O-])cc1)c1ccccc1 (stereo not given),inactive
15,Nc1cc2c3c(c1)C(c1ccccc1)=N[C@@H](NC(=O)c1cccnc1)C(=O)N3CC2,inactive
16,c1ccc(OP(Oc2ccccc2)Oc2ccccc2)cc1,inactive
17,Nc1ccc2ccccc2c1,inactive
18,c1nc[nH]n1,inactive
19,ClC1=C(Cl)C2(Cl)C3C(Cl)C(Cl)CC3C1(Cl)C2(Cl)Cl (stereo not given),inactive
20,CCC1(c2ccccc2)C(=O)N=C(O)NC1=O (stereo not given),inactive
